From PubChem BioAssay
D1 antag: human D1 dopamine receptor antagonism; actives 3.2% (n = 360,000); AID 504652; HEK293 TREx D1 cells, calcium flux, dopamine EC80; stronger effect = lower value; P21728; activity change, negative = inhibition, % at 10 µM; in the data active = activity change below about -30%; note: % is set by controls: 0 for no effect and ±100 for the full control effect
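Tetracycline-induced HEK293 Trex D1 cells, force-coupled to calcium, dye-loaded; compounds added and read 180 s, then EC80 dopamine added and calcium flux tracked kinetically another 180 s.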
D1 PAM: enhances dopamine response at the human D1 receptor | potentiation, % at 10 µM | HEK293 TREx D1 cells, calcium flux, dopamine EC20 potentiation | actives 0.036% (n = 360,000) | P21728; in the data active = potentiation above about 30%; note: 0% is about no effect
DRD3 antagonist: antagonists of human D3 dopamine receptor | max response, negative = inhibition, % | AID 652054 | P35462 | actives 2.5% (n = 360,000) | D3R cells, DiscoveRx beta-arrestin luminescence, antagonist mode; stronger effect = lower value; in the data active = max response below about -50%; inconclusive = no clear call, values can overlap the other calls; note: % is set by controls: 0 for no effect and ±100 for the full control effect
Target sequence (P35462 whole entry, looked up): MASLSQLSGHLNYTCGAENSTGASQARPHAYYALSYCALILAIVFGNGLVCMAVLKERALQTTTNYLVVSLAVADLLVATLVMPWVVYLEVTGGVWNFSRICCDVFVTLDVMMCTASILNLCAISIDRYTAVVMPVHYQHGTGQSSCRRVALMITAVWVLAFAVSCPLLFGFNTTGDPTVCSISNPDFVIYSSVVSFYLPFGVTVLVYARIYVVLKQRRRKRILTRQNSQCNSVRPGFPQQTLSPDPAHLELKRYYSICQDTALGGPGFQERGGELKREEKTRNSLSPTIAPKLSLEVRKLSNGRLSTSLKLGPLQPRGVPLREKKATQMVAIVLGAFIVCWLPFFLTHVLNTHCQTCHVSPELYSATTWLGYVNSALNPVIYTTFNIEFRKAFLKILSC
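Cells plated overnight at 1500 cells/well, then exposed to library compounds with dopamine controls for 90 minutes at 37 degrees C. DiscoveRx reagent added for 30–60 minutes at room temperature; luminescence read, quantitative HTS format.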
DRD3 agonist: activates the human D3 dopamine receptor | max activation, % | P35462 | AID 652048 | D3R DiscoveRx beta-arrestin cells, luminescence, 90 min | actives 0.58% (n = 410,000); in the data active = max activation above about 30%; note: 0% is about no effect
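Cells at 1500/well, incubated overnight, then treated with pinned compounds (dopamine as control) for 90 min at 37 degrees C. DiscoveRx reagent added for 30 - 60 minutes at room temperature; luminescence read.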
D1 agonist: human D1 receptor agonism. P21728. HEK293 T-REx D1 cells, calcium flux, agonist mode. activation, % at 2 µM. actives 1% (n = 360,000). AID 504660; in the data active = activation above about 30%; note: 0% is about no effect
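Tetracycline-induced HEK293 TREx D1 cells, force-coupled to calcium signalling, were dye-loaded with a no-wash calcium kit. Compound was pin-added after a 10 s baseline. Fluorescence was read kinetically at 1 cycle/s for 180 s, with calcium rises flagged as agonism.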
Active calls of the source: *; ? = inconclusive; / = not tested or not shown. A selection: hits, their analogues and other compounds. The true share with any hit is near 6.1%.

SMILES	D1 antag	D1 PAM	DRD3 antagonist	DRD3 agonist	D1 agonist
Cc1c(C(=O)Nc2ccc(F)c(F)c2)oc2ccc(S(=O)(=O)N3CCC4(CC3)OCCO4)cc12	-13	-3	/	31*	3
CC(CNC(=O)C1CCN(Cc2cc3ccccc3n2Cc2ccccc2)CC1)c1ccccc1 (stereo unspecified)	-8	-3	/	-14	3
C=Cc1ccc(Cn2c(SCC(=O)N3CCN(c4ccc(F)cc4)CC3)nc3ccccc32)cc1	7	-5	/	-8	2
O=C1c2ccccc2C(=O)N1CCCCSc1nc2ccccc2o1	-3	-4	3	1	12
Cc1nc(-c2ccccn2)nc(N2CCOCC2)c1Cl	-43*	1	-5	0	4
CCOc1cccc(OCCOCCN(C)C)c1	-4	1	-8	-4	2
CC1=C(C(=O)OC2CCCCCC2)C(c2ccc(C)o2)C2=C(CCCC2=O)N1 (stereo unspecified)	-33*	-9	-17	0	-2
CCc1cc(=O)oc2cc(OC(C)=O)cc(OC(C)=O)c12	-5	7	-58*	2	2
Oc1c(Br)cc(Br)cc1CNc1cnc2ccccc2c1	-14	-1	2	4	16
CC[C@@H](C)CCCCC(=O)N[C@H](CCN)C(=O)N[C@@H](C(=O)N[C@H](CCN)C(=O)N[C@@H]1CCNC(=O)C([C@@H](C)O)NC(=O)[C@@H](CCN)NC(=O)[C@@H](CCN)NC(=O)[C@@H](CC(C)C)NC(=O)[C@@H](Cc2ccccc2)NC(=O)[C@@H](CCN)NC1=O)[C@@H](C)O (stereo partly specified)	/	/	/	7	/
CCN(C(=O)c1ccc2c(=O)n3c(nc2c1)CCCCC3)c1cc(C)ccc1C	-52*	-3	/	5	0
CCN(CC)CCOC(=O)c1ccc(NC(=O)CCCN2C(=O)S/C(=C/c3ccc(OC)cc3)C2=S)cc1	-65*	-9	-83*	-19	3
O=C(Nc1nc(-c2ccccc2)c(-c2ccccc2)o1)c1ccc(F)cc1	2	5	-100*	-28	3
c1ccc(-c2c(-c3ccccc3)n(Cc3ccco3)c3ncnc(NCCCn4ccnc4)c23)cc1	1	7	-95*	3	52*
COc1ccc(-c2noc(COc3ccc4ccccc4c3Br)n2)cc1OC	11	-5	3	8	0
CCn1c(SCC(=O)c2ccc(C)cc2)nnc1-c1ccoc1C	-6	-2	-14	8	1
CCCC(C(=O)Nc1ccc(S(=O)(=O)Nc2ncccn2)cc1)c1ccccc1 (stereo unspecified)	-2	-10	22	5	-1
Cc1ccc(CNc2c(C=O)c(=O)[nH]c3ccccc23)cc1	-51*	-2	0	0	6
O=C(NC(=S)NNC(=O)[C@H]1C[C@@H]1c1ccccc1)c1ccc(F)cc1	-22	-2	59	4	91*
Cc1ccccc1N1CCN(CCC(=O)Nc2ccc(F)cc2)CC1	-17	9	-84*	10	1
Fc1ccccc1CN1CCC(Cc2ccccc2)CC1	-4	-2	-79*	-16	-3
C[C@@H](O)[C@H](N)C(=O)O	/	/	/	2	/
CCOc1ccc(NC(C)=O)cc1	6	-2	9	2	1
CSc1ccc(CN(C)CC(=O)Nc2ccccc2Br)cc1	-41*	1	0	-9	3
Cc1nc2cccnc2n1C1CCN(C(=O)Nc2ccccc2C(F)(F)F)CC1	9	-1	/	7	0
SMILES	D1 antag	D1 PAM	DRD3 antagonist	DRD3 agonist	D1 agonist
COc1ccccc1Nc1nn2c(=O)c3ccc(C(=O)NCCc4ccccc4)cc3nc2s1	-11	2	/	-12	3
O=[N+]([O-])c1ccccc1/C=N/n1c(-c2cccnc2)n[nH]c1=S	5	-7	-86*	-18	2
CCc1ccccc1Nc1nn2c(=O)c3ccc(C(=O)NC(C)c4ccccc4)cc3nc2s1 (stereo unspecified)	6	-2	/	-6	0
O=C(Nc1cccc(-c2ccc(N3CCCCC3)nn2)c1)c1ccc(Br)o1	-23	-3	6	0	2
COc1cc2c3nnc(-c4ccc(F)cc4)c-3cn(Cc3ccc(F)cc3)c2cc1OC	-37*	-10	-23	-11	2
COc1ccc(NC(=O)Cn2c(=O)oc3cc(S(=O)(=O)NC4CCCC4)ccc32)cc1OC	8	-4	/	2	2
O=C(OCc1ccccc1F)c1ccc(-c2nnn(Cc3ccccc3)n2)cc1	-1	3	/	-11	3
CCOc1ccc(NC(=O)CN(C)C(=O)c2ccc(N3CCCCC3)c([N+](=O)[O-])c2)cc1OCC	-13	-9	8	0	3
COCCNC(=O)/C(C#N)=C/c1c(N2CCN(c3cccc(Cl)c3)CC2)nc2c(C)cccn2c1=O	12	-8	-5	-15	5
Cc1sc2c(c1C)c(=O)n(-c1cccc(C(F)(F)F)c1)c(=O)n2Cc1ccc(F)cc1	-5	0	/	-6	0
O=C(C1COc2ccccc2O1)N1CCN(c2nc3ccc(F)cc3s2)CC1 (stereo unspecified)	/	2	/	0	1
Cc1cc2oc3c(c(=O)c2cc1C)C(c1cccc(Br)c1)N(Cc1ccco1)C3=O (stereo unspecified)	-24	-3	-16	2	0
COC(=O)c1c(NC(=O)C(C)C)sc2c1C(C(=O)OC)CC2 (stereo unspecified)	68	3	?	-2	3
O=C(COC(=O)c1cc(-c2ccccc2)nc2ccccc12)Nc1ccc2c(c1)OCO2	-42*	-3	-7	1	2
O=C(OCc1ccccc1)c1cccnc1	/	/	/	-2	/
NC(=O)NC(Cc1ccccc1)C(=O)N1CCN(S(=O)(=O)c2ccc(Cl)cc2)CC1 (stereo unspecified)	10	-5	-68*	-6	0
C=CCc1ccc(OCCCNCc2ccccc2)c(OC)c1	-13	-10	-79*	-21	6
COc1ccc(-n2c(SCC(=O)Nc3ccc4c(c3)OCO4)nc3c([nH]c4ccccc43)c2=O)cc1	-2	-4	/	-10	0
O=C(NCc1ccco1)Nc1ccc(Br)cc1	-16	-1	0	1	2
Cc1ccc(S(=O)(=O)N2CCCCC2)cc1NC(=O)CSc1nccn1C	-1	2	9	5	1
CCOC(=O)C(Cc1ccccc1)NC(=O)CCc1nnc2ccc(N3CCOCC3)nn12 (stereo unspecified)	-30*	-6	-6	8	2
O=C(NC1(C(F)(F)F)N=C(c2ccccc2)N(Cc2ccccc2)C1=O)c1ccc(F)cc1 (stereo unspecified)	-5	-2	/	-6	2
COc1ccc(NC(=O)CSc2nc3cc(OC)c(OC)cc3c3nc(-c4ccccc4)nn23)cc1Cl	-7	2	/	-12	3
COc1ccc(/C=C/C(=O)NC(=S)N2CCOCC2)cc1	-17	-4	-11	0	1
Cc1c(CNC2CCC(C)CC2)c(C(=O)O)c(C)n1Cc1ccccc1F (stereo unspecified)	-49*	-3	/	6	-2
